# In PubChem BioAssay AID1159506 (National Center for Advancing Translational Sciences (NCATS), 2015):
# In all, about 59,000 sequences were measured (the read-out: median about -0.00055, lowest 2% from about -2 on). This excerpt belongs to a sample that is enriched for the lowest values.
# Assay: Identification of proteins required for the processing of the EWS-FLI1 nascent transcript;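 also: robust z of luciferase light less the median z of siRNAs with the same seed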
# Conditions: TC32 Ewing sarcoma NR0B1-luc vs CMV-luc (EWS-FLI1 target promoter against control promoter), 48 h; screened at 20 nM (by protocol)
# In short: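 Genome-wide siRNA screen (Ambion v4.1, three siRNAs per gene, 20 nM final, RNAiMax) in Ewing sarcoma TC32 cells carrying NR0B1-promoter or CMV-promoter luciferase; OneGlo luciferase read 48 h post-transfection. Data normalized, z-score-MAD transformed and seed-adjusted.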
row,Sequence,seed-corrected z-score
1,ACCGUGCCCAGCAUACAUC against LOC541473,-4.77
2,UUACAUAUCACGUACAUCC against SENP8,0.448
3,UUGCUUAUGAGCUUGAUGG against MAST1,-2.39
4,UUGUAUUCCCUUGUGGUCC against KHDRBS1,-2.93
5,AUUCGAAGUAGUUGUAGCC against FRY,0.623
6,UGACCUGUAGCGUUGCAGC against EFCC1,-0.581
7,UUAAUGAUAAACACGUCUU against LMX1A,-0.388
8,UAUCUUCACUGAAUUGACC against ARL8B,0.269
9,UCUGUGAAAAUCUUCCACG against ZNF174,0.076
10,AUCUUGUUCCGCAUGGUCU against AMOTL2,0.501
11,UUGCUAUUCCUCCUGGUAG against IRF2BP2,-0.0854
12,UGUGAAAGAGGCGAAAUGC against ELAC1,0.216
13,UUUGGAGCAAGUAAUCCCU against ATP5SL,0.0327
14,UGAUGGUAGAGUUCCAGUG against MYBL2,-0.637
15,UUUCGGAUGAGCACGCAGC against APRT,-0.0241
16,UAGGUAAAUAGCCUCGUGC against CEACAM19,0.0325
17,UUGGUCAUAGAGGUCGUCC against LSR,-1.71
18,AUGCGGUUCAGGAACUUGG against SBNO2,-2.46
19,UAGUGUACAAGGGUCAGGC against TSPAN17,0.12
20,UAACUUGAUAACAGGUGCC against OR10T2,-5.77

row,Sequence,seed-corrected z-score
1,UUGGACAUGAUGAAAUUCC against EML3,0.0247
2,UUGCGCUCUAGUUCCAGGC against PRPH,-0.44
3,UCUUUGUACGCAUCAAGUG against NPY1R,-0.0164
4,UGAUGAGCGACUCUCCUGG against C9orf142,-0.422
5,UCUUUAUCAAGUUUACAGG against LANCL3,-0.0126
6,UUAGUAUUUGGUAUUCAGA against FCGR1A,-0.211
7,UCUACUAUCAUUGUCCCUU against TAL1,0.0482
8,AAUGAUAUCUGUGAUCGCC against RABGEF1,-0.242
9,UGACUAUUAGGUCUUUAGC against BCAT1,-0.111
10,UUGGGUGUCAGGAUCUCGU against MYH14,-2.4
11,UUGAAGUUUGGAUAUUACC against GABPB2,-0.668
12,AUGGUGAUCAUGGGACUGC against BEST1,-3.4
13,UUCGAGAAAAGCAGAAUCC against PRORSD1P,-0.604
14,UUCCGUUGAUUCUUUCUCC against KAT5,-1.63
15,AGAUCUAUUACUUCCAGGG against LRRC34,-3.45
16,UUCUAUGAAAUCGUAAGGC against ME2,-0.054
17,UUUGUUGCAGAAUACAUAG against CTH,-13.9
18,UUCUGGAUUCUUGACCGCU against KRBOX4,0.0382
19,UCAGCAUCAACAUAAUGCG against TAS2R40,-1.07
